# Source: PubChem BioAssay
# Where “and” joins values, the source holds several entries; their conditions need not be identical. Equal entries are not always repeated. Calls of active or inactive are those of the source.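 Rule for the calls, unless noted: active = mean z-score across replicates of 1.96 or higher in either the MELAS or the Rieske mutant cell line; inactive = the rest.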
# Tests used:
# [1] = Wnt pathway potentiators raising nuclear beta-catenin – imaging, WNT3A-conditioned medium, mouse C2C12, NPC library, primary screen (AID 1117326; in the data active = nuclear beta-catenin stimulation mostly above about 4.2%, no sharp cut-off; inactive = mostly below about 10%); conditions: stronger effect = higher value
# [2] = stimulators of insulin release from INS-1E, primary screen, cell-based, 5 mM glucose, NPC library (AID 1117329;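 active = compound raises insulin release from rat beta cells at 5 mM glucose, no numeric limit stated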); conditions: rat INS-1E insulin secretion, at 10 µM, stronger effect = higher value
# [3] = growth inhibition of GSK3B-pretreated HCT116 cells – cell-based, CellTiter-Glo, 0.2 to 20 µM (AID 1117336;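 active = compounds lowering colon cancer cell viability after pretreatment blocking the GSK3B kinase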); conditions: HCT116 viability after GSK3B inhibitor, at 20 µM, stronger effect = higher value
# [4] = inhibition of endothelial tube formation, primary screen, imaging, VEGF stimulated, CD31 staining, tube area, NPC library (AID 1117340;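 active = compound that reduces growth-factor-driven endothelial tube area in a mixed cell culture, no cutoff stated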); conditions: VEGF-stimulated ADSC/ECFC co-culture, at 10 µM, stronger effect = higher value
# [5] = GLP1 release stimulators, primary, NCI-H716, NPC library (AID 1117341;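 active = compound raises GLP1 secretion from the human gut endocrine cells, with no numeric limit stated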); conditions: NCI-H716 cells, at 10 µM, stronger effect = higher value
# [6] = HCT116 colon cancer cell growth inhibition, primary screen, CellTiter-Glo luminescence, NPC library (AID 1117342;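 active = compounds that lower survival of HCT116 colon cancer cells in the luminescence readout, no numeric limit stated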); conditions: at 20 µM (top of the series)
# [7] = reduced SW480 viability measured with CellTiter-Glo, NPC library, primary (AID 1117343;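 active = compounds that lower viability of the colon cancer cells in the luminescence readout, with no numeric limit stated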); conditions: CellTiter-Glo luminescence; at 20 µM (top of the series)
# [8] = NPC library primary testing for decreased DLD-1 cell viability via CellTiter-Glo (AID 1117346;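 active = compounds that lower survival of DLD-1 colon cancer cells in the luminescence readout, no cutoff given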); conditions: DLD-1 viability, CellTiter-Glo luminescence; at 20 µM (top of the series)
# [9] = viability loss with induced miR-34 in A549 – imaging, A549 dox-inducible miR-34, nuclei and caspase counts, primary screen (AID 1347080;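 active = compounds whose cell count with miR-34 switched on is under 0.7 times the count with it off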); conditions: A549 miR-34 inducible, Hoechst nuclei count, 48 h
# [10] = target: NAD(+) hydrolase SARM1 (Homo sapiens) (UniProt Q6SZW1); experiment: blocking NAD cleavage by SARM1 SAM-TIR – cell lysate, NAD-Glo luminescence (AID 1508614;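 active = compound whose remaining NAD level is above about 45 nM, limit read from the data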;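 note: higher remaining NAD means stronger inhibition of SARM1 NADase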); conditions: SAM-TIR HEK293T lysate NADase, at 1 µM, stronger effect = higher value
# [11] = target: Mitogen-activated protein kinase 7 (Homo sapiens) (UniProt Q13164); experiment: Gal4-ERK5 driven luciferase induction – cell-based, HTS, primary screen (AID 1508626;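 active = luciferase signal above three times the same-plate solvent-only control wells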;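 note: luciferase driven by Gal4-ERK5 fusion binding five Gal4 sites before minimal TATA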); conditions: HeLa Gal4-ERK5 transactivation, 18 h, at 5 µM, stronger effect = higher value
# [12] = system: Hepatitis C virus NS3 helicase; experiment: blockers of NS3h binding to DNA – biochemical, fluorescence polarization, NIH Clinical Collection, primary screen (AID 743270; call rule not given here); conditions: NS3 helicase binding to Cy5-dT15 DNA, stronger effect = higher value, concentration not given here
# [13] = target: Single-stranded DNA-binding protein (Escherichia coli (strain K12)) (UniProt P0AGE0); experiment: SSB-ssDNA binding inhibitors – biochemical, fluorescence polarization, NIH Clinical Collection, counter-screen for HCV NS3 helicase inhibitor project (AID 743271; in the data active = inhibition above about 28%); conditions: E. coli SSB-DNA binding, stronger effect = higher value, concentration not given here
# [14] = compounds distorting NS3 helicase fluorescence signal – biochemical, NIH Clinical Collection, artefact control for HCV NS3 helicase inhibitor project (AID 743272; call rule not given here;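 note: HCV NS3 helicase with a Cy5 labelled single stranded DNA probe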); conditions: fluorescence interference counterscreen, HCV NS3 helicase assay; stronger effect = lower value
# [15] = target: 6-phosphogluconate dehydrogenase, decarboxylating (Homo sapiens) (UniProt P52209); experiment: inhibition of human phosphogluconate dehydrogenase – biochemical, recombinant enzyme, NADPH absorbance, primary screen (AID 1159550;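 active = at least 20% inhibition of 6-phosphogluconate dehydrogenase activity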); conditions: recombinant 6PGD, NADPH absorbance 341 nm; at 10 µM; stronger effect = higher value
# [16] = EMT-state selective cytotoxicity in co-culture – imaging, PC-3E GFP, TEM4-18 mCherry, primary screen (AID 1345086;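 active = compounds killing one labelled cell type while sparing the other, by normalised counts and ratio limits, not self-fluorescent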;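 for all read-outs here: cells exposed to compound for 72 h before imaging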;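 for red/green cell ratio (normalised): normalised mesenchymal count divided by normalised epithelial count so high means epithelial killing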); conditions: PC-3E GFP / TEM4-18 mCherry co-culture, imaging cell counts, at 1 µM; for red/green cell ratio (normalised): actives lie on both sides, counts scaled to control wells, 1 = unselective
# [17] = MELAS cybrid and Rieske KO viability enhancers – cell-based, MELAS cybrids, Rieske KO mouse fibroblasts, CellTiter-Glo, primary screen (AID 1508586); conditions: low glucose;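 note: z relative to plate mean and SD of compound and empty wells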
# F380Y = experiment: BK channel mutant inhibitors and activators – cell-based, U2OS BacMam, thallium flux, beta subunits, selectivity assay, profiling panel (AID 1259406;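 active = thallium flux through the channel raised or lowered by more than 3 SD from vehicle-only wells, actives on both sides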;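 note: initial slope of Thallos dye fluorescence rise after thallium is added; log ratio against the mean of 0.3% DMSO vehicle wells on the same plate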); conditions: U2OS BacMam BK variants, at 30 µM
# F380Y/beta2Delta = experiment: as above; conditions: U2OS BacMam BK variants, at 30 µM
# [18] = target: Calcium-activated potassium channel subunit alpha-1 (Homo sapiens) + Leucine-rich repeat-containing protein 26 (Homo sapiens) (UniProt Q12791+Q2I0M4); experiment: as above; conditions: U2OS BacMam BK variants, F380Y/Slo1WT/gamma1, at 30 µM
# [19] = measured here: epithelial PC-3E GFP cell survival
# [20] = measured here: mesenchymal TEM4-18 mCherry cell survival
# [21] = MELAS cybrid survival, CellTiter-Glo 48 h, stronger effect = higher value
# [22] = Rieske KO mouse fibroblast survival, CellTiter-Glo 72 h
# Mitogen-activated protein kinase 7 (Homo sapiens), sequence (Q13164 whole entry, looked up, the tested form may be a part): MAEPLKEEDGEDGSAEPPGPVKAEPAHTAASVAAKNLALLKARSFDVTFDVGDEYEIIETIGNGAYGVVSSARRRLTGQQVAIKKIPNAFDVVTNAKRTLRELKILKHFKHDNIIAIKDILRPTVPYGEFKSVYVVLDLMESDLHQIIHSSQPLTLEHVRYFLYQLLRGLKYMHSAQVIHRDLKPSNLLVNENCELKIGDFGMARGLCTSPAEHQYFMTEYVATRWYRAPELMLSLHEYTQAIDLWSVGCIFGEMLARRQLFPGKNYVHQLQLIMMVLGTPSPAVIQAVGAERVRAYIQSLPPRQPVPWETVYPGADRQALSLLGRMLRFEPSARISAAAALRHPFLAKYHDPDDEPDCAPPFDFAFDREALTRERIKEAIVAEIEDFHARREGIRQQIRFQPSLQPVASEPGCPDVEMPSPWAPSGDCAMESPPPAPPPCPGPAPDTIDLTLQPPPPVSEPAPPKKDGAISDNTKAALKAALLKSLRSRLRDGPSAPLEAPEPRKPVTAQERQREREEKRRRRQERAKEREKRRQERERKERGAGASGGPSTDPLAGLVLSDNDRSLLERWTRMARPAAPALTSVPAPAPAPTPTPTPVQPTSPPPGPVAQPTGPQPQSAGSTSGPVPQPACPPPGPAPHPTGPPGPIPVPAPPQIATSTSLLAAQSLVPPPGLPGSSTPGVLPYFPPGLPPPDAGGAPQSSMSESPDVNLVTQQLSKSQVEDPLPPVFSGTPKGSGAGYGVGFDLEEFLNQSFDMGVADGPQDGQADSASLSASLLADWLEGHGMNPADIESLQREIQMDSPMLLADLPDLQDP
# NAD(+) hydrolase SARM1 (Homo sapiens), sequence (Q6SZW1 whole entry, looked up, the tested form may be a part): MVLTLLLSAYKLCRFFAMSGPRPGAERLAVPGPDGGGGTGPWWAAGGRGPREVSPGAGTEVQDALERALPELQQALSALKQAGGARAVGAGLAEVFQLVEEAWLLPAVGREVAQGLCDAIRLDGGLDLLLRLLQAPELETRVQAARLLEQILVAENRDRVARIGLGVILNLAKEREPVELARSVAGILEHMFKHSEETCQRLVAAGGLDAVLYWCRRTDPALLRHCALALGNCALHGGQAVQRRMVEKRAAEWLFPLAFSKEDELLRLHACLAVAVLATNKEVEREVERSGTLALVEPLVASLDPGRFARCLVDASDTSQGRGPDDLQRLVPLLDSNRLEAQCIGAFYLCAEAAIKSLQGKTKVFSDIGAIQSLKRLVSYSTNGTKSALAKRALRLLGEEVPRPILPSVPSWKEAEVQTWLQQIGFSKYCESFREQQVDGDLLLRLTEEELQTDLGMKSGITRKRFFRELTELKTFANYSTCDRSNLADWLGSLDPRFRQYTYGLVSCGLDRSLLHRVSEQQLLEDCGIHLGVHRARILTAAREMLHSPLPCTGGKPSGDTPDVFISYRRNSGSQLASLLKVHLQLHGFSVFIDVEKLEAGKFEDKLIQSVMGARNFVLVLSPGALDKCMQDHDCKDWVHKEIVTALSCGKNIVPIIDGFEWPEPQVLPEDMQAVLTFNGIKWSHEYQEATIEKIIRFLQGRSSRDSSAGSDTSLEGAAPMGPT
# 6-phosphogluconate dehydrogenase, decarboxylating (Homo sapiens), sequence (P52209 whole entry, looked up): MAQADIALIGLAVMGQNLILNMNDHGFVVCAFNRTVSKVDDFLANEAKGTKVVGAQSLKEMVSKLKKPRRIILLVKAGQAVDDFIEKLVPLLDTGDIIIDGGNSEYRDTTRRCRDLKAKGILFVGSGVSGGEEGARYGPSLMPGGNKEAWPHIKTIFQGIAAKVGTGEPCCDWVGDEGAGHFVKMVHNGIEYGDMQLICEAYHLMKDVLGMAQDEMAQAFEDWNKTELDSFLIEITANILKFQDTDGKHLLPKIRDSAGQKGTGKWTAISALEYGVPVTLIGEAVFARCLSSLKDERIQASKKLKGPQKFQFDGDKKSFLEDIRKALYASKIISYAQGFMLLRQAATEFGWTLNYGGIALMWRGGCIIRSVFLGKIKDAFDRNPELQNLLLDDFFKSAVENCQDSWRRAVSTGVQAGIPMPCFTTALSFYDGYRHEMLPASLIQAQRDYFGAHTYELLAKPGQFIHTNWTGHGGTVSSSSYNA
# Calcium-activated potassium channel subunit alpha-1 (Homo sapiens) + Leucine-rich repeat-containing protein 26 (Homo sapiens), sequence (Q2I0M4 whole entry, looked up, one chain of several): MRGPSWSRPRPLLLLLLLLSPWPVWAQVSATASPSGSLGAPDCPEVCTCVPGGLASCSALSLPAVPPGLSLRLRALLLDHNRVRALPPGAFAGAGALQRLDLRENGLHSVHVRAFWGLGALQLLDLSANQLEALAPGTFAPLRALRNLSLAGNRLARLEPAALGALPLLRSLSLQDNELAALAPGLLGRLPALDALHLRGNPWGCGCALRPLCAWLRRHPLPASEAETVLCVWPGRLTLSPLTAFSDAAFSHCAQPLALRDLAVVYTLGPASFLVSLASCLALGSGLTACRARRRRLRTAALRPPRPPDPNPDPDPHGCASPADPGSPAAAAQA
structure (smiles),measurement,setting,value
CC[C@]1(O)C[C@@H]2CN(CCc3c([nH]c4ccccc34)[C@@](C(=O)OC)(c3cc4c(cc3OC)N(C)[C@H]3[C@@](O)(C(=O)OC)[C@H](OC(C)=O)[C@]5(CC)C=CCN6CC[C@]43[C@@H]65)C2)C1,nuclear beta-catenin stimulation,[1]; at 10 µM,78.2% (active) and 46.4% (active)
same,nuclear beta-catenin stimulation,"[1]; stimulation, at 2 µM",49.7% and 61.6%
same,insulin secretion stimulation,[2],5.8% (inactive) and 3.65% (inactive)
same,viability decrease,[3],84.6% (active) and 97.7% (active)
same,tube area decrease,[4],108% (active) and 104% (active)
same,GLP1 secretion stimulation,[5],-1.3% (inactive) and 5.9% (inactive)
same,inhibition of viability,[6],79.8% (active) and 74.2% (active)
same,viability decrease (inhibition),[7],89.7% (active) and 76.2% (active)
same,viability decrease (inhibition),[8],84.7% (active) and 75.3% (active)
same,fold change,"[9]; stronger effect = lower value, cell number ratio, induced over uninduced",1.08 (inactive)
same,fold change,[9]; measured here: relative caspase fold change +Dox/-Dox,0.797
same,cell count,"[9]; measured here: total cells with miR-34 induction, stronger effect = lower value",794
same,cell count,[9]; measured here: total cells without miR-34 induction,738
same,remaining NAD,[10],10 nM (inactive)
same,luciferase signal,[11],72 AU (inactive)
O=C(c1ccccc1)c1ccc2n1CCC2C(=O)O (stereo not drawn),inhibition,[12],-2.77% (inactive)
same,inhibition,[13],-7.8% (inactive)
same,fluorescence ratio,[14],0.99 (inactive)
same,nuclear beta-catenin stimulation,[1]; at 10 µM,-0.4% (inactive)
same,nuclear beta-catenin stimulation,"[1]; stimulation, at 2 µM",-0.5%
same,insulin secretion stimulation,[2],0.8% (inactive)
same,viability decrease,[3],3.4% (inactive)
same,tube area decrease,[4],15.4% (inactive)
same,GLP1 secretion stimulation,[5],-3.6% (inactive)
same,inhibition of viability,[6],-1.1% (inactive)
same,viability decrease (inhibition),[7],1.1% (inactive)
same,viability decrease (inhibition),[8],11.4% (inactive)
same,inhibition,[15],6.58% (inactive)
same,red/green cell ratio (normalised),[16],1.03 (inactive)
same,normalised cell number,[16]; [19],1.2
same,normalised cell number,[16]; [20],1.24
same,z-score,[17]; [21],0.234 (inactive) and -0.244 (inactive) and -0.284 (inactive)
same,z-score,[17]; [22],-0.239 and 0.894 and -0.237
same,remaining NAD,[10],10 nM (inactive)
same,luciferase signal,[11],36 AU (inactive)
CNCCCC12CCC(c3ccccc31)c1ccccc12,inhibition,[12],-1.98% (inactive)
same,inhibition,[13],-1.64% (inactive)
same,fluorescence ratio,[14],0.83 (inactive)
same,nuclear beta-catenin stimulation,[1]; at 10 µM,1.9% (inactive)
same,nuclear beta-catenin stimulation,"[1]; stimulation, at 2 µM",-0.1%
same,insulin secretion stimulation,[2],12.2% (inactive)
same,viability decrease,[3],55.6% (active)
same,tube area decrease,[4],12.2% (inactive)
same,GLP1 secretion stimulation,[5],4.8% (inactive)
same,inhibition of viability,[6],87.4% (active)
same,viability decrease (inhibition),[7],121% (active)
same,viability decrease (inhibition),[8],68.3% (active)
same,inhibition,[15],8.09% (inactive)
same,red/green cell ratio (normalised),[16],0.89 (inactive)
same,normalised cell number,[16]; [19],1.11
same,normalised cell number,[16]; [20],0.98
same,z-score,[17]; [21],-0.365 (inactive) and 0.126 (inactive) and 0.618 (inactive)
same,z-score,[17]; [22],0.802 and 0.382 and 0.29
same,remaining NAD,[10],10 nM (inactive)
same,luciferase signal,[11],48 AU (inactive)
same,log fold change Tl+ flux,F380Y,0.104 (inactive)
same,log fold change Tl+ flux,F380Y/beta2Delta,0.203 (active)
same,log fold change Tl+ flux,[18],0.0351 (inactive)
